SW480 rereplic = DNA re-replication induction in SW480 cells; SW480 DNA re-replication, Hoechst DNA content imaging, 48 h; Potency, µM (top dose mostly 46.1 µM), inactives show at the highest dose re-replication activation, actives largely listed as activators; actives 1.8% (n = 340,000); AID 624297; further: % of control where 0% means no effect; nearly all actives have a fitted effect of over 55% in size
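Readout is total intensity of Hoechst-stained nuclei, excited at 405 nm and collected at 500-530 nm. Compound treatment lasted 48 hr at 37 C in 5% CO2 before staining.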
HT1080-NT tox = kills 2HG-producing HT-1080-NT fibrosarcoma cells | AID 686970 | actives 1.6% (n = 360,000) | HT-1080-NT fibrosarcoma viability, CellTiter-Glo ATP luminescence, 48 h | Potency, µM (titrated, usually from 46.1 µM), without a hit: top-dose activity, negative = less viability, hits mostly cytotoxic;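 further: NT is the 2HG producing partner of a matched IDH1 knockdown line; 0% = DMSO-treated cells and -100% = media-only wells without cells; nearly all actives have a fitted effect of over 55% in size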
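Luminescent CellTiter-Glo readout after 48 hours of compound exposure at 37 degrees C defined viability of HT-1080-NT cells. Activity was normalized to DMSO wells and cell-free media wells; concentration-response curves were fitted and assigned curve classes.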
HT1080 IDH1KD tx = HT-1080 IDH1 knockdown cell toxicity (counter line). Potency, µM (doses to about 46.1 µM), without a hit: at the highest dose activity, negative = toxicity, most hits filed as cytotoxic. HT-1080 IDH1 knockdown viability, ATP luminescence, 48 h. actives 2% (n = 360,000);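 further: 0% = DMSO wells and -100% = cell-free medium wells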
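After a 2 h attachment period, IDH1KD HT-1080 cells took pin-transferred compound for 48 h at 37 °C; ATP-based luminescence after 10 min room-temperature reagent incubation reported viability.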
KB-V1 cytotox = KB-V1 MDR subline cytotoxicity; Potency, µM (doses to about 46.1 µM), usual class: cytotoxic; KB-V1 MDR cells viability, CellTiter-Glo, 72 h; actives 3.4% (n = 400,000); further: on the % scale 0 is the no-effect control and ±100 the full control effect; nearly all actives have a fitted effect of over 60% in size
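Cells of the MDR subline KB-V1 are plated, dosed with compound at multiple concentrations, and incubated 72 h at 37 degrees C; CellTiter-Glo is then added and luminescence read after 10 min.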
KB-3-1 tox = kills parental KB-3-1 adenocarcinoma cells | KB-3-1 viability, CellTiter-Glo ATP luminescence, 72 h | Potency, µM (titrated, usually from 46.1 µM), hits mostly cytotoxic | actives 1.4% (n = 400,000) | AID 1347075; further: on the % scale 0 is the no-effect control and ±100 the full control effect; nearly all actives have a fitted effect of over 60% in size
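Cytotoxicity in the drug-sensitive parental line KB-3-1 was scored as loss of CellTiter-Glo luminescence following 72 h incubation with compound. Values come from curve fitting of normalized concentration-response data.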
MCF10A rerep = DNA re-replication induction in MCF 10a cells | MCF 10A DNA re-replication, Hoechst nuclear intensity, 48 h | Potency, µM (doses to about 46.1 µM), inactives show at the top dose activity, positive = re-replication, most hits filed as activators | actives 2.9% (n = 350,000); further: % of control where 0% means no effect; nearly all actives have a fitted effect of over 50% in size
The depositor's hits bear a star; ! = not confirmed by another sample; [ ] = another dose, or the depositor's remark. Compounds with a hit are over-represented: about 8% of the library has one in this group of screens. The call rests on the fitted dose curve; in most records, active means well fitted curve in the direction sought with a large enough effect; inconclusive means small, poorly fitted or top-dose-only effect, or another doubt; inactive means no such curve, though single readings can be large; an effect the other way counts as inactive or inconclusive. Potency means the concentration at half of the fitted maximal effect.

`CC(=O)n1cc(Nc2ccccc2C(=O)O)c2ccccc21` gave SW480 rereplic -3%, HT1080-NT tox 4%, HT1080 IDH1KD tx 17%, KB-V1 cytotox inconclusive, KB-3-1 tox inactive and MCF10A rerep 3%.
Screening CCN(CC)CCCNC(=O)CSc1c2c(nc3cc(Cl)ccc13)CCCC2 returned SW480 rereplic inconclusive, HT1080-NT tox 23µM*, HT1080 IDH1KD tx 23µM*, KB-V1 cytotox inactive, KB-3-1 tox inactive and MCF10A rerep 117%.
Screening CCOc1cc(CNn2cn[nH]c2=S)cc(Cl)c1OCc1ccccc1F returned SW480 rereplic inconclusive, HT1080-NT tox -7%, HT1080 IDH1KD tx -4%, KB-V1 cytotox 16µM*, KB-3-1 tox inactive and MCF10A rerep 27%.
For CC(=O)N(\C=C/C=C/C=C1\Sc2ccccc2C1=O)c1ccccc1 the results were SW480 rereplic -1%, HT1080-NT tox inconclusive, HT1080 IDH1KD tx inconclusive, KB-V1 cytotox inconclusive, KB-3-1 tox inactive and MCF10A rerep 15µM*.
Screening CCc1ccc2nc(NC(=O)c3cc(C)on3)sc2c1 returned SW480 rereplic 6.5µM*, HT1080-NT tox 9.2µM*, HT1080 IDH1KD tx 6.5µM*, KB-V1 cytotox 8.2µM*, KB-3-1 tox 7.3µM* and MCF10A rerep 6.5µM*.
Screening Nc1c(C(=O)Nc2ccccc2Cl)c2ccccn2c1C(=O)c1ccccc1 returned KB-V1 cytotox inactive and KB-3-1 tox inactive.
Cc1cc(C)n(-c2nc(NCCN(C)C)c3c4c(sc3n2)COC(C)(C)C4)n1 was read as SW480 rereplic inconclusive, HT1080-NT tox 18µM*, HT1080 IDH1KD tx inconclusive, KB-V1 cytotox inactive, KB-3-1 tox inactive and MCF10A rerep inconclusive.
NC(=O)c1cccc2ccccc12 was read as SW480 rereplic 3%, HT1080-NT tox 1%, HT1080 IDH1KD tx 2%, KB-V1 cytotox inactive, KB-3-1 tox inactive and MCF10A rerep 8%.
C/C=C(\C)C(=O)OC1[C@H](OC(C)=O)C2(CO)C(CC1(C)C)C1=CCC3C4(C)CCC(O[C@@H]5O[C@H](C(=O)O)[C@@H](O[C@@H]6O[C@H](CO)[C@@H](O)[C@H](O)[C@H]6O)[C@H](O)[C@H]5O[C@H]5O[C@H](CO)[C@@H](O)[C@H](O)[C@H]5O)[C@](C)(CO)C4CCC3(C)[C@]1(C)C[C@H]2O (stereo partly drawn) was read as SW480 rereplic 2%, KB-V1 cytotox inconclusive, KB-3-1 tox inactive and MCF10A rerep 6.5µM*.
Screening O=C1c2ccccc2C(=O)N1CCc1csc(-c2ccccc2)n1 returned SW480 rereplic 12%, HT1080-NT tox -2%, HT1080 IDH1KD tx -3%, KB-V1 cytotox 16µM*, KB-3-1 tox inconclusive and MCF10A rerep inconclusive.
`Cc1cccc(-c2nnc(SCCC(=O)O)o2)c1` gave KB-V1 cytotox inactive and KB-3-1 tox inactive.
Cc1ccc(C(=O)N/N=C/c2c(O)ccc3ccccc23)cn1 was read as SW480 rereplic 25%, HT1080-NT tox inconclusive, HT1080 IDH1KD tx inconclusive, KB-V1 cytotox inactive, KB-3-1 tox inactive and MCF10A rerep 24%.
For Cc1cc(C)cc(N2C(=O)CN(Cc3sccc3C)C2=S)c1 the results were SW480 rereplic 5%, HT1080-NT tox 0%, HT1080 IDH1KD tx 7%, KB-V1 cytotox inactive, KB-3-1 tox inactive and MCF10A rerep inconclusive.
Screening C/C(N)=C(/C#N)C(=O)CSc1cc(Cl)ccc1Cl returned SW480 rereplic -1%, HT1080-NT tox 1%, HT1080 IDH1KD tx -5%, KB-V1 cytotox inconclusive, KB-3-1 tox inactive and MCF10A rerep -4%.
For COc1ccc(CNC(=O)/C=C/c2ccccc2[N+](=O)[O-])cc1 the results were SW480 rereplic 3%, HT1080-NT tox -16%, HT1080 IDH1KD tx 1%, KB-V1 cytotox inactive, KB-3-1 tox inactive and MCF10A rerep 1%.
Screening C[C@@H](CSc1ccc(Br)cc1)CN1CC[C@H](NC(=O)OCc2ccccc2)CCC1=O returned SW480 rereplic 5%, HT1080-NT tox -19%, HT1080 IDH1KD tx -28%, KB-V1 cytotox 15µM*!, KB-3-1 tox inconclusive and MCF10A rerep inconclusive.
Screening C=CC(=O)Nc1ccc(Nc2nc(NC3CCC(N(C)C)CC3)nc3c2ncn3C(C)C)cc1 (stereo not drawn) returned SW480 rereplic 4%, HT1080-NT tox inconclusive, HT1080 IDH1KD tx 2.3µM*, KB-V1 cytotox inactive, KB-3-1 tox 1µM* and MCF10A rerep inconclusive.
CN(C)CCCN(C(=O)c1ccc(S(=O)(=O)N2CCc3ccccc3C2)cc1)c1nc2c(F)cc(F)cc2s1 was read as SW480 rereplic 3.7µM*, HT1080-NT tox -23%, HT1080 IDH1KD tx -8%, KB-V1 cytotox inactive, KB-3-1 tox inactive and MCF10A rerep 15%.
`O=S(=O)(c1ccccc1)N1CCN(Cc2cc3c(cc2Br)OCCO3)CC1` gave SW480 rereplic -4%, HT1080-NT tox 0%, HT1080 IDH1KD tx 10%, KB-V1 cytotox inconclusive, KB-3-1 tox inactive and MCF10A rerep 9%.
COc1ccc(-c2c(C#Cc3ccsc3)c3cc(-c4ccc5cc[nH]c5c4)ccc3n2C)cc1 was read as SW480 rereplic inconclusive, HT1080-NT tox 1%, HT1080 IDH1KD tx -2%, KB-V1 cytotox inconclusive, KB-3-1 tox inactive and MCF10A rerep 2.3µM*.
For Cc1ccccc1-c1nc(CS(=O)(=O)CC(=O)N2CCCCC2)c(C)o1 the results were SW480 rereplic -18%, HT1080-NT tox inconclusive, HT1080 IDH1KD tx -15%, KB-V1 cytotox inactive, KB-3-1 tox inactive and MCF10A rerep 5%.
`Cn1c(SCC(=O)N2c3ccccc3Sc3ccccc32)nc2ccccc21` gave SW480 rereplic inconclusive, HT1080-NT tox -5%, HT1080 IDH1KD tx -3%, KB-V1 cytotox inconclusive, KB-3-1 tox inactive and MCF10A rerep inconclusive.
CC(C)C[C@H]1CN([C@@H](CC(C)C)CN2CCCC2CN2C(=S)NC[C@@H]2Cc2ccccc2)C(=S)N1CC1CCCCC1 (stereo partly drawn) was read as HT1080-NT tox -29%, HT1080 IDH1KD tx 16µM*, KB-V1 cytotox inconclusive and KB-3-1 tox inactive.
Screening O=C(Nc1ccc(N2CCN(C(=O)c3ccco3)CC2)cc1)c1ccc2c(c1)OCO2 returned SW480 rereplic inconclusive, HT1080-NT tox -17%, HT1080 IDH1KD tx inconclusive, KB-V1 cytotox inactive, KB-3-1 tox 5.8µM* and MCF10A rerep -179%[0.0737 µM].
Cc1ccc(S(=O)(=O)N[C@@H](CC(C)C)C(=O)NCc2ccco2)cc1 was read as SW480 rereplic -12%, HT1080-NT tox 3%, HT1080 IDH1KD tx 9%, KB-V1 cytotox 15µM*, KB-3-1 tox inactive and MCF10A rerep 0%.

Screening data (PubChem BioAssay)
